Sampled rows, rich in hits. Any-hit rate of the full collection: about 12%.
Sfp inh: qHTS Assay for Inhibitors of Bacillus subtilis Sfp phosphopantetheinyl transferase (PPTase) | 4'-phosphopantetheinyl transferase ffp (Bacillus subtilis), Q9F4F7 | Biochemical Sfp PPTase activity, qHTS | Potency, µM, usual class: inhibitors | 310,000 compounds, 3.5% hits | AID 1490, 2009;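 note: the enzyme is Sfp with the accession as filed and its product quenches rhodamine fluorescence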
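Buffer: 50 mM Hepes-Na pH 7.6, 10 mM MgCl2, 0.01% Nonidet P-40, 0.01% BSA. Enzyme 15 nM, pre-exposed to compound 15 min; substrates then added and fluorescence change tracked over 30 min.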
BAZ2B block: qHTS Assay for Inhibitors of BAZ2B; Bromodomain adjacent to zinc finger domain protein 2B (Homo sapiens), Q9UIF8; AlphaScreen BAZ2B-H3K14Ac peptide displacement; Potency, µM (top dose mostly 114 µM), usual class: inhibitors; 360,000 compounds, 4.4% hits; note: nearly all actives have a fitted effect of over 60% in size
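Inhibition is scored as reduced AlphaScreen emission. The BAZ2B/b-H3(5-23)K14Ac complex (50 nM each) in PBS pH 7.4, 0.01% Tween-20 meets compound (up to 110 uM) for 30 min at RT before bead addition.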
TDP1 block: qHTS Assay for Inhibitors of Tyrosyl-DNA Phosphodiesterase (TDP1); Tyrosyl-DNA phosphodiesterase 1 (Homo sapiens), Q9NUW8; recombinant TDP1, AlphaScreen DNA substrate cleavage; Potency, µM (top dose mostly 130 µM), hits mostly inhibitors; 350,000 compounds, 0.28% hits; note: nearly all actives have a fitted effect of over 40% in size
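Steps: enzyme plus compound, 15 min RT; add biotin/phosphotyrosine-FITC oligonucleotide (15 nM final), react 5 min; add donor/acceptor beads (10 ug/ml final), 10 min; read AlphaScreen. Tdp1 at 1 nM final.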
G9a block: qHTS Assay for Inhibitors of Histone Lysine Methyltransferase G9a; Histone-lysine N-methyltransferase EHMT2 (Homo sapiens), Q96KQ7; G9a H3K9 monomethylation, AlphaScreen, 2 h; Potency, µM (highest dose often 102 µM), actives largely listed as inhibitors; 350,000 compounds, 8.8% hits; AID 504332, 2011; note: nearly all actives have a fitted effect of over 75% in size
Target sequence (Q96KQ7 913-1193 limits assumed): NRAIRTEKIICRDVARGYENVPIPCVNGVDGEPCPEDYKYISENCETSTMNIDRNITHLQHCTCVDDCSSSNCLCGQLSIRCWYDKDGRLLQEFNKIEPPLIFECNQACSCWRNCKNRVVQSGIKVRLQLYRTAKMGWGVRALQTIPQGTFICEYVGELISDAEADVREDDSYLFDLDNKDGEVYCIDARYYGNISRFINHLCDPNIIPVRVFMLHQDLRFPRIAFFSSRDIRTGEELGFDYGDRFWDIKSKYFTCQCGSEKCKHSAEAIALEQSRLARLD
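G9a (20 nM) was preincubated 15 min with compound, then reacted 2 h at room temperature with 500 nM biotin-H3K9 peptide and 20 µM SAM. Monomethyl-H3K9 detected by AlphaScreen using anti-H3K9me1 antibody.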
HP1b chromo inh: HTS for Inhibitors of HP1-beta Chromodomain Interactions with Methylated Histone Tails; 390,000 compounds, 0.56% hits; AlphaScreen HP1-beta / biotin-H3K9me3 peptide binding; AID 540317, 2011; Potency, µM (titrated, usually from 114 µM), actives largely listed as inhibitors; Chromobox protein homolog 1 (Homo sapiens), P83916; note: nearly all actives have a fitted effect of over 70% in size
Target sequence (P83916 whole entry, looked up): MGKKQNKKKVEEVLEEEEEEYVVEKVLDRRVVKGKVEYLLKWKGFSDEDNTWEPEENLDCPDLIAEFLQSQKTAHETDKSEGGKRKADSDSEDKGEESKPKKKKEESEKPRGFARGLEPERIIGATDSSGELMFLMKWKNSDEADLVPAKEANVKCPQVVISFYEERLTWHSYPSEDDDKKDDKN
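HP1-beta protein (50 nM final) preincubated 30 min at room temperature with biotinylated H3(1-18)K9me3 peptide (50 nM) in PBS pH 7.4, 0.01% Tween-20, then compound added for 30 min. AlphaScreen streptavidin donor/nickel chelate acceptor beads (10 ug/mL final), 30 min dark, luminescence read.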
JMJD2A Tudor inh: qHTS Assay for Inhibitors of JMJD2A-Tudor Domain. Lysine-specific demethylase 4A (Homo sapiens), O75164. AlphaScreen JMJD2A-Tudor / H3K4me3 peptide binding. 390,000 compounds, 4.4% hits. Potency, µM (top dose mostly 114 µM), actives largely listed as inhibitors; note: nearly all actives have a fitted effect of over 50% in size
A number is an active result; - = inactive; ? = inconclusive; . = no result shown; ! = a repeat was not active; [ ] = another dose, or the depositor's remark. Calls come from the whole dose curve; as a rule, active = well fitted curve in the direction sought with a large enough effect; inconclusive = small, poorly fitted or top-dose-only effect, or another doubt; inactive = no such curve, though single readings can be large; an effect the other way counts as inactive or inconclusive.

SMILES | Sfp inh | BAZ2B block | TDP1 block | G9a block | HP1b chromo inh | JMJD2A Tudor inh
O=C(COC(=O)c1cc(-c2ccco2)nc2ccccc12)NCc1ccccc1 | 39.8µM | - | - | 44.7µM | - | -
c1ccc(Cn2nnnc2C(c2ccncc2)N2CCOCC2)cc1 (stereo not given) | - | - | - | - | - | -
COc1ccc(-n2c(=O)c(CCc3ccccc3)nc3cnc(N4CCNCC4)nc32)cc1 | ? | . | . | -[12.7 µM] | . | .
Cc1[nH]c2ccccc2c1/C=N/NC(=O)c1ccccc1 | - | - | . | - | - | -
Cc1cc(/C=N/NC(=O)c2ccccn2)c(C)n1-c1cccc([N+](=O)[O-])c1 | ? | 45µM | - | ? | ? | ?
Oc1[nH]c2ccccc2c1C1=NCCCC1 | - | 50µM | - | ? | - | ?
Cc1cccc(Nc2c([N+](=O)[O-])cc(C(=O)N3CC(=O)Nc4ccccc43)cc2[N+](=O)[O-])c1 | - | ? | - | 11µM | - | ?
COc1ccc(C2=C(Nc3ccc(Br)c(C)c3)c3ccccc3C2=O)cc1 | . | ? | - | 2.8µM | ? | ?
O=Cc1ccc(O)c2ncccc12 | - | 1.26µM | - | ? | - | 2.82µM
COc1ccccc1N1CCN(CC(=O)N2N=CCC2c2ccccc2)CC1 (stereo not given) | - | - | - | - | - | -
Cn1c(=O)[nH]c2ncccc21 | - | - | - | . | - | -
O=C(NCc1cccc2ccccc12)[C@H]1C[C@@H]1[C@H](NP(=O)(c1ccccc1)c1ccccc1)c1ccccc1 | - | . | - | . | . | .
Cn1c2ccccc2c2cnn(CC(=O)N3CCN(c4cccc(C(F)(F)F)c4)CC3)c(=O)c21 | . | - | - | - | - | -
Cc1sc(N)c(C(=O)c2ccccc2)c1C | 15.8µM | ? | - | . | - | -[11.4 µM]
COc1ccccc1-c1nnc(SC(C)C(=O)NCC2CCCO2)n1C (stereo not given) | . | . | . | . | - | -
Cc1ccc(NC(=O)C2CCCN(S(=O)(=O)c3ccc4[nH]c(=O)ccc4c3)C2)cc1Cl (stereo not given) | . | - | - | - | - | -
CCc1ccc(OCCCCN(C)Cc2ccccc2)cc1 | - | ? | . | . | ? | 14µM
COC(=O)C1(C)NC(=O)c2ccccc2N1 (stereo not given) | - | - | - | - | - | -
O=C(CCCN1C(=O)c2cccnc2Oc2ccc(Cl)cc21)N1CCCCC1 | - | ? | - | - | - | -
CCC(CC)NC(=O)COc1ccc(OC)cc1C=O | - | - | - | - | - | -
CCOc1ccc(NC(=O)C2CCN(S(=O)(=O)c3ccc4c(c3)oc(=O)n4C)CC2)cc1 | . | - | - | - | - | -
O=C(Nc1ncc2c(n1)CC(c1ccco1)CC2=O)c1ccco1 (stereo not given) | 32µM | - | - | - | - | -
O=C1C(SCCO)=C(SCCO)C(=O)c2ccccc21 | 0.28µM! | ? | - | 1.3µM! | ? | 8.9µM
CN(C)CCNC(=S)Nc1ccc(-c2nc3ccccc3[nH]2)cc1 | - | - | - | 50µM | - | -
CCn1c(CCCOc2ccc(Cl)cc2Cl)nnc1SCC(=O)Nc1cc(F)ccc1C | - | - | - | - | - | -
SMILES | Sfp inh | BAZ2B block | TDP1 block | G9a block | HP1b chromo inh | JMJD2A Tudor inh
O=C(Cc1cccc(NC(=O)C2CCCN(C(=O)C3CCCCC3)C2)c1)Nc1cccc(C(=O)N2CCOCC2)c1 (stereo not given) | . | . | . | . | - | -
O=C1/C(=C\c2ccco2)NC(=S)N1c1ccccc1 | - | - | - | . | ? | 56µM
O=C(NCCO)C1CCN(S(=O)(=O)c2ccc(F)cc2)CC1 | - | - | - | - | - | -
CC(C)(C)c1ccc2c(c1)C(=O)c1ccccc1C2=O | - | 32µM | - | 35µM | ? | 45µM
COC(=O)C1=C(C)N(C)C(=O)NC1c1cc2c(cc1[N+](=O)[O-])OCO2 (stereo not given) | 14µM | 50µM | . | ? | - | -
COc1ccc(NC(=O)CN2CCC(C)CC2)cc1 | - | - | - | - | - | -
N#CC1=C(SCC(=O)c2ccc(Cl)cc2)NC2=C(C(=O)CCC2)C1c1ccco1 (stereo not given) | 44.7µM | ? | - | ? | - | ?
Cn1cccc1C(=O)N1CCC2(CCCN(Cc3ccccc3)C2)CC1 | - | . | . | -[12.7 µM] | . | .
CC(C)N(c1ccccc1)c1ccc(NC(=S)NCCN(C)C)cc1 | - | - | - | 45µM | - | -
Cc1cccc(OCC(=O)Nc2ncn[nH]2)c1C | - | 50µM | . | - | - | -
O=C(N/N=C/c1ccccn1)c1ccco1 | ? | ? | - | ? | - | -
COc1ccc2c(c1OC)C(Cc1ccccc1)N1CCc3cc4c(cc3C1=C2)OCO4 (stereo not given) | 50µM | . | - | . | . | .
Cc1ccc(C)c(CSc2nnc([C@@H]3CCCN3)o2)c1 | - | ? | . | - | - | -
CCN(CC(=O)Nc1ccc2c(c1)OCCO2)C(=O)c1cc(S(=O)(=O)N2CCOCC2)ccc1F | . | - | - | - | - | -
Cc1cccc(-n2ccc(=O)c(C(=O)O)n2)c1 | - | - | . | - | - | -
N#C/C(=C\c1cccc([N+](=O)[O-])c1)C(=O)NCc1ccc(Cl)cc1 | ? | ? | - | 50µM | - | ?
O=C(NCCc1ccc(Cl)cc1)c1cccnc1 | - | ? | - | 56µM | - | -
COc1cc(C(=S)N2CCCCC2)ccc1O | 44.7µM | - | - | 50.1µM | - | -
CCOc1ccc(-c2nnn(CC(=O)N3CCCC(C)C3)n2)cc1 (stereo not given) | - | - | - | . | - | -
CC(C)(C)c1ccc(S(=O)(=O)NCC(=O)Nc2sc3c(c2C(N)=O)CCCC3)cc1 | - | - | - | 50µM | - | -[11.4 µM]
CC1(C)CC(=O)c2cc(-c3nc(-c4ccc(Cl)cc4)cs3)c(=O)[nH]c2C1 | . | - | - | 14µM | - | -
O=c1cc(CO)oc(C(Nc2ccccn2)c2ccc(F)cc2)c1O (stereo not given) | 10µM | - | - | -[12.7 µM] | ? | 39.8µM
O=C(COC(=O)c1ccc(O)cc1)Nc1ccc(S(=O)(=O)N2CCCC2)cc1 | . | . | - | . | - | -
Cn1nnnc1SCc1csc(Nc2ccccc2)n1 | 50µM | - | - | ? | - | -
